Nrf2 activator = Nrf2 pathway activation. AREc32 ARE-luciferase reporter (MCF7-derived line), luminescence, 24 h. Potency, µM (series often up to 46.1 µM), for the others: top-dose activation, most hits filed as activators. hit rate 0.31% among 410,000. AID 624171; note: potency is the fitted concentration of half-maximal effect; % of control where 0% means no effect; nearly all actives have a fitted effect of over 65% in size
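Luciferase luminescence (Steady-Glo, 30 min at room temperature) served as the read-out of ARE activation in AREc32 cells treated with compounds for 24 hr at 37 deg C.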
IL2 activator = activators of IL-2 | IL-2 activation reporter assay, cell-based qHTS; stimulated with anti-CD3/CD4/CD28 beads; in transgenic mouse T cells | AID 652025 | activation, % (series mostly up to about 46 µM) | hit rate 0.065% among 360,000; in the data active = activation above about 50%; inconclusive = mostly about 30% to 49%; note: 0% is about no effect
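Readout is EGFP and DsRed signal by fluorescent plate cytometry after 18 h at 37 degrees C. Transgenic mouse T cells (750/well) received compound for 60 min before bead stimulation (anti-CD3, anti-CD4, anti-CD28); memory T cells served as non-tolerant control.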
ELG1 DNA repair = blocks ELG1-dependent DNA repair in HEK293T cells; HEK293T ELG1-luciferase reporter, luminescence, 16 h; DNA damage induced by 5-fluorouridine; Potency, µM (series often up to 46.1 µM), without a hit: at the highest dose activity change, negative = inhibition, most hits filed as inhibitors; hit rate 2.3% among 330,000; AID 504467; note: potency is the fitted concentration of half-maximal effect; % is set by controls: 0 for no effect and ±100 for the full control effect; nearly all actives have a fitted effect of over 55% in size
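5-Fluorouridine DNA damage + compound/DMSO, 2,000 cells/well, 16 h, 37 °C/5% CO2. ONE-Glo, 30 min RT, luminescence. Readout = decrease in reporter signal.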
BRCA1 expr act = activators of BRCA1 expression; MCF7-BRCA1-FFLuc reporter, luminescence, 48 h; response scale: scaled: vehicle 0%, 10 µM genistein 100%; Potency, µM (titrated, usually from 46.1 µM), without a hit: at the top dose activation, most hits filed as activators; hit rate 1.1% among 380,000; AID 624202; note: potency is the fitted concentration of half-maximal effect; nearly all actives have a fitted effect of over 80% in size
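Activators of BRCA1 expression were detected as increased firefly luciferase luminescence in engineered MCF7 cells after 48 h compound incubation. Signals were scaled to genistein 10 microM as full activation.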
ELG1 FLuc counter = luciferase inhibition in cell-free luciferin readout for ELG1 hits | shares compounds with ELG1 DNA repair | Potency, µM (doses to about 46.1 µM), inactives show at the top dose activity change, negative = inhibition, usual class: inhibitors | hit rate 3% among 350 | cell-free firefly luciferase luminescence counter-screen, ViewLux; note: potency is the fitted concentration of half-maximal effect; % is set by controls: 0 for no effect and ±100 for the full control effect
ELG1 Luc conf = human ELG1 repair inhibition, luciferase-tagged ELG1 confirmation; AID 624248; HEK293T ELG1-luciferase levels, luminescence; cells co-treated with 5-fluorouridine; shares compounds with ELG1 DNA repair; hit rate 68% among 670; Potency, µM (series often up to 46.1 µM), for the others: at the top dose activity change, negative = inhibition, most hits filed as inhibitors; note: potency is the fitted concentration of half-maximal effect; % is set by controls: 0 for no effect and ±100 for the full control effect; nearly all actives have a fitted effect of over 55% in size
ELG1 MMS Luc = inhibits ELG1-dependent repair under MMS stimulation in HEK293T cells. shares compounds with ELG1 DNA repair. HEK293T luciferase-tagged ELG1 level, MMS stimulated. Potency, µM (titrated, usually from 46.1 µM), for the others: top-dose activity change, negative = inhibition, actives largely listed as inhibitors. hit rate 53% among 670; note: potency is the fitted concentration of half-maximal effect; % is set by controls: 0 for no effect and ±100 for the full control effect; nearly all actives have a fitted effect of over 60% in size
ELG1 5FU viab = confirmation of ELG1 repair inhibitors: viability with 5FU. shares compounds with ELG1 DNA repair. cell viability with 5-FU, ELG1-dependent repair. Potency, µM (top dose mostly 46.1 µM), inactives show at the top dose activity change, negative = viability loss, most hits filed as cytotoxic. 670 tested, under 10 active;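 note: ELG1-luc HEK293T cells cotreated with 5-fluorouridine at 10 µM final; potency is the fitted concentration of half-maximal effect; viability measured 16 h after compound addition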
ELG1 MMS viab = confirmation of ELG1 repair inhibitors: viability with MMS | shares compounds with ELG1 DNA repair | Cell viability with MMS, ELG1-dependent DNA repair | Potency, µM (top dose mostly 46.1 µM), for the others: top-dose activity change, negative = viability loss, most hits filed as cytotoxic | hit rate 33% among 670 | AID 624251;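 note: ELG1-luc HEK293T cells co-treated with 10 µM MMS; potency is the fitted concentration of half-maximal effect; viability read 16 h after compound addition; % is set by controls: 0 for no effect and ±100 for the full control effect; nearly all actives have a fitted effect of over 60% in size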
ELG1 unstim viab = counter-screen for ELG1 repair inhibitors: unstimulated cell viability | hit rate 8% among 900 | shares compounds with ELG1 DNA repair | AID 624252 | cell viability counter-screen, unstimulated, luminescence | Potency, µM (titrated, usually from 45.9 µM), without a hit: at the top dose activity change, negative = loss of viability, most hits filed as cytotoxic;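 note: potency is the fitted concentration of half-maximal effect; compound exposure lasted 16 hours before reading; % is set by controls: 0 for no effect and ±100 for the full control effect; nearly all actives have a fitted effect of over 55% in size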
FLuc biochem = counter-screen for ELG1 repair inhibitors: firefly luciferase inhibition. shares compounds with ELG1 DNA repair. purified firefly luciferase, luminescence counter-screen. Potency, µM (highest dose often 57.5 µM), without a hit: at the top dose activity, negative = inhibition, usual class: inhibitors. hit rate 10% among 350; note: potency is the fitted concentration of half-maximal effect; % is set by controls: 0 for no effect and ±100 for the full control effect
Numbers without * were called inactive; u = inconclusive; x = no result given. In the library only some 3.1% were active in any assay of this set; here they are far more common. Unless noted, calls come from the whole dose curve; as a rule, active = well fitted curve in the direction sought with a large enough effect; inconclusive = small, poorly fitted or top-dose-only effect, or another doubt; inactive = no such curve, though single readings can be large; an effect the other way counts as inactive or inconclusive.

SMILES | Nrf2 activator | IL2 activator | ELG1 DNA repair | BRCA1 expr act | ELG1 unstim viab | others
COc1cc2c(c(OC)c1OC)-c1ccc(O)c(=O)cc1C(NC(C)=O)CC2 (stereo not given) | 0% | 1 | u | -65% | -5% | ELG1 FLuc counter=22%;FLuc biochem=1%
O=C1CN=C(c2ccccc2)c2cc(Cl)ccc2N1Cc1ccc(Cl)cc1 | -3% | x | x | x | x
CC(=O)OCC1=C[C@H]2[C@@H]3C(C)(C)[C@]3(OC(=O)Cc3ccccc3)C[C@@H](C)[C@]2(O)[C@@H]2C=C(C)C(=O)[C@@]2(O)C1 | x | x | x | x | u
CO/C1=C\C(C)=C\[C@@H](C)[C@@H](O)[C@H](C)C/C(C)=C/C=C/[C@H](OC)[C@H]([C@@H](C)[C@@H](O)[C@H](C)[C@H]2C[C@@H](O)[C@H](C)[C@@H](C(C)C)O2)OC1=O | x | x | x | x | u | ELG1 FLuc counter=5%;ELG1 Luc conf=-3%;ELG1 MMS Luc=-19%;ELG1 5FU viab=-8%;ELG1 MMS viab=u;FLuc biochem=-1%
Nc1ccc2ccccc2c1 | 4% | -4 | x | 24% | x
O=C(Oc1ccc2ccc(OC(=O)N3CCCCCC3)cc2c1)N1CCCCCC1 | 2% | -2 | u | -50% | x
COc1ccc(C(=O)CC2(CC(=O)c3ccc(OC)cc3)C(=O)N(C)C(=O)N(C)C2=O)cc1 | 0% | 1 | 1.6µM* | -5% | -4% | ELG1 Luc conf=0.5µM*;ELG1 MMS Luc=3%;ELG1 5FU viab=u;ELG1 MMS viab=1%
C[C@H]1CCC/C=C/C2C[C@H](O)CC2[C@H](O)/C=C/C(=O)O1 (stereo not given in full) | 4% | -1 | u | u | x
C=CCSc1nnc(NC(=O)c2ccc(Cl)nc2)s1 | 2% | 0 | u | 72% | x

From PubChem
